Design in all cases: scale not given: direction of the effect not stated beside the values
The target in test [1] is Protein translocase subunit SecA (Escherichia coli (strain K12)) (UniProt P10408). In words: Assay to Identify E. coli SecA ATPase Inhibitors. The class given is functional. Conditions: 30 µM.
For test [2], the target named is T1, Ubiquitin-activating enzyme e1, putative (Leishmania donovani (strain BPK282A1)) (UniProt E9BSI1).
T1 sequence (whole entry): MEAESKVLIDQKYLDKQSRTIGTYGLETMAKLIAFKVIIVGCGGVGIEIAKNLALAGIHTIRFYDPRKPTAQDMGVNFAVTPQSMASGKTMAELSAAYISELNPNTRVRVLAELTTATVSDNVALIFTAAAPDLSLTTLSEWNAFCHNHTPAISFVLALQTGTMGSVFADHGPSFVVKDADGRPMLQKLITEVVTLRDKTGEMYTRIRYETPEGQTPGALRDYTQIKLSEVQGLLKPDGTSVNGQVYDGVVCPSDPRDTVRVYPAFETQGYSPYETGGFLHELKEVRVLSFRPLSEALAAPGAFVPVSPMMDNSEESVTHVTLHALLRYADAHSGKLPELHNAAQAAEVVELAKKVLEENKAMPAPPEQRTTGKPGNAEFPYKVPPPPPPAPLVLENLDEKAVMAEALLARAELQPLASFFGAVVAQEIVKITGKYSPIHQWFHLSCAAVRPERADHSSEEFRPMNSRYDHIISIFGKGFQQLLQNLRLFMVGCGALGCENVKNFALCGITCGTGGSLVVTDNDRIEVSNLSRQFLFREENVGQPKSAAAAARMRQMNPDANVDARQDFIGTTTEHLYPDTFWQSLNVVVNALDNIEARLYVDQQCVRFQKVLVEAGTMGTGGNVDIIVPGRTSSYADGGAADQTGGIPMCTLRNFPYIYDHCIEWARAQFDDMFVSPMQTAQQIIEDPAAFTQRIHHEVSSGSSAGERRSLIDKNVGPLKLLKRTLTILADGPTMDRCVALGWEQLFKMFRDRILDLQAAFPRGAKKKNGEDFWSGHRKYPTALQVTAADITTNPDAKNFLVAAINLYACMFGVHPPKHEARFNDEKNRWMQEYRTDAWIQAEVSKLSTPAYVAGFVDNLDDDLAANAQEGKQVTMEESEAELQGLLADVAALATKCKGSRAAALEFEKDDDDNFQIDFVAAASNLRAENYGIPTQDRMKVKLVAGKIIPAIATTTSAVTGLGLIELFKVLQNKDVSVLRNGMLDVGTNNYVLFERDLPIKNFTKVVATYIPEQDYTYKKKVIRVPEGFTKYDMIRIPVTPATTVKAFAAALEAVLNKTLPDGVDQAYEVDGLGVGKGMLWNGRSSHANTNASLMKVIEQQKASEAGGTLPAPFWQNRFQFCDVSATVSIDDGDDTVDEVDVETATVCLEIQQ
As to the kind of experiment: Leishmania donovani Ubiquitin Activating Enzyme (LdE1). In kind it is functional. The following applies: 30 µM.

For test [3], the target named is AMP-activated protein kinase, AMPK (Homo sapiens) (UniProt P54646+O43741+P54619+Q9UGJ0+Q9Y478+Q13131+Q9UGI9). As to the kind of experiment: AMP-dependent Kinase enzyme assay. An in vitro enzyme assay that detects ADP turnover that is directly proportional to AMPK activity. This uses naive AMPK that is activated during the assay with MK-8722. The class given is functional. The following applies: 30 µM.

Test [4] addresses Sialic acid-binding Ig-like lectin 9 (Homo sapiens) (UniProt Q9Y336). As to the kind of experiment: Hs-Siglec9 ALPHAscreen SOP 20170721. Conditions: 10 µM. Background: Bead proximity is the source of the signal in Alpha formats.
Another test concerns Trypanosoma cruzi. In words: Trypanosoma cruzi phosphomannomutase and mannose-1-phosphate guanylyltransferase assay. The class given is functional. The following applies: 10 µM.
The target in test [5] is T2, Arginase-2, mitochondrial (Homo sapiens) (UniProt P78540).
T2 sequence (whole entry): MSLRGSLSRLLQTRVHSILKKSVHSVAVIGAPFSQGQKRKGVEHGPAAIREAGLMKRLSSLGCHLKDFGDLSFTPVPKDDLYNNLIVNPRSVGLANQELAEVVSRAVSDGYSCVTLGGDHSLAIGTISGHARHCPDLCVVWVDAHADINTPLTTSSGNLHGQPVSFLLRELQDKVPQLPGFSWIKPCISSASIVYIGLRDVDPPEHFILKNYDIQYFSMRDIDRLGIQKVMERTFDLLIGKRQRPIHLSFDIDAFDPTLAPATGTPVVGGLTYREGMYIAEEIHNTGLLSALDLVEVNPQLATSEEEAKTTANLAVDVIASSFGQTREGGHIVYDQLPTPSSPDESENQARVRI
As to the kind of experiment: in vitro enzyme assay to detect the production of urea directly proportional to the activity of Arginase II. Also: in the data most compounds retested in dose-response had high values. The class given is functional. Conditions: 33.3 µM.

The target in test [6] is T3, Proteasome subunit beta (Trypanosoma cruzi) (UniProt O96673).
T3 sequence (whole entry): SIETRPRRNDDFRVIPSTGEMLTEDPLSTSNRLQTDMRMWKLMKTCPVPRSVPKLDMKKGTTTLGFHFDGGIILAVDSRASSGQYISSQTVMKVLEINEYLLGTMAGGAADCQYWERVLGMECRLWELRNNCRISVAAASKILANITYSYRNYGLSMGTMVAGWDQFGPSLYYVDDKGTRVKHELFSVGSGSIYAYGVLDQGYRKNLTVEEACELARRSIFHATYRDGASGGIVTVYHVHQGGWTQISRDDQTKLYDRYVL
In words: Trypanosoma cruzi proteasome chymotrypsin-like activity (TcProtChymo) assay. Also: in the data most compounds retested in dose-response had high values. Conditions: 9.37 µM. The class given is functional.

For a further test, the species on record is Homo sapiens. In words: To identify inhibition of the IFN signalling (Jak-Stat) pathway via expression of an eGFP reporter gene under the control of an IFN-stimulated response element (ISRE) containing MxA promoter. The class given is functional. Conditions: 30 µM.
Test [7] concerns the target T4, Tyrosyl-tRNA synthetase, putative (Trypanosoma cruzi (strain CL Brener)) (UniProt Q4DSP6).
T4 sequence (whole entry): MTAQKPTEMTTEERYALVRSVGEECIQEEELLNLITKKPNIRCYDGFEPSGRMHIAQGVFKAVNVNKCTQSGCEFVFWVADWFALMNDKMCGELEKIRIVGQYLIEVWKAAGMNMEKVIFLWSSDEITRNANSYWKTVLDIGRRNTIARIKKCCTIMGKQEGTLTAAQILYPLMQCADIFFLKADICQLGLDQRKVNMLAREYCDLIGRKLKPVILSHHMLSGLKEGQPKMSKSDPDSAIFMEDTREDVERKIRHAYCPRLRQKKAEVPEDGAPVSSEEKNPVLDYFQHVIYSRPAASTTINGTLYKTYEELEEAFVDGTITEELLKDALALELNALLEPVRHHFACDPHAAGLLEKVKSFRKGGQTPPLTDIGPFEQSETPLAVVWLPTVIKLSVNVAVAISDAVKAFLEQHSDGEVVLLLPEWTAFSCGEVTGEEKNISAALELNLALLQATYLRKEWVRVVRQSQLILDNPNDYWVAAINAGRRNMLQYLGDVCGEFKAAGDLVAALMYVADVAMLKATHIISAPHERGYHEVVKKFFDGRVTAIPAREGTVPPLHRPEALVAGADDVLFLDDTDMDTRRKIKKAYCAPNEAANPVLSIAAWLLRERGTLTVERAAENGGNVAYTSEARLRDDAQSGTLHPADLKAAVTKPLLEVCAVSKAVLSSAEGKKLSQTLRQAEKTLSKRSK
As to the kind of experiment: Trypanosoma cruzi tyrosyl tRNA synthetase (TcYRS) _High Tyrosine SOP. Also: in the data most compounds retested in dose-response had high values. In kind it is functional. Conditions: 30 µM.

In test [8] the target is T4, Tyrosyl-tRNA synthetase, putative (Trypanosoma cruzi (strain CL Brener)). As to the kind of experiment: Trypanosoma cruzi tyrosyl tRNA synthetase (TcYRS) SOP. The class given is functional. Conditions: 30 µM.
Test [9] addresses Chromo domain-containing protein 1 (Saccharomyces cerevisiae (strain ATCC 204508 / S288c) (Baker's yeast)) (UniProt P32657). As to the kind of experiment: ScCHD-1 Enzyme Inhibition Assay. Also: in the data most compounds retested in dose-response had high values. The class given is functional. The following applies: 30 µM.

For some of these results: Entries with a potency or affinity are not part of this list.

Sequence of Sialic acid-binding Ig-like lectin 9 (Homo sapiens) (Q9Y336 whole entry): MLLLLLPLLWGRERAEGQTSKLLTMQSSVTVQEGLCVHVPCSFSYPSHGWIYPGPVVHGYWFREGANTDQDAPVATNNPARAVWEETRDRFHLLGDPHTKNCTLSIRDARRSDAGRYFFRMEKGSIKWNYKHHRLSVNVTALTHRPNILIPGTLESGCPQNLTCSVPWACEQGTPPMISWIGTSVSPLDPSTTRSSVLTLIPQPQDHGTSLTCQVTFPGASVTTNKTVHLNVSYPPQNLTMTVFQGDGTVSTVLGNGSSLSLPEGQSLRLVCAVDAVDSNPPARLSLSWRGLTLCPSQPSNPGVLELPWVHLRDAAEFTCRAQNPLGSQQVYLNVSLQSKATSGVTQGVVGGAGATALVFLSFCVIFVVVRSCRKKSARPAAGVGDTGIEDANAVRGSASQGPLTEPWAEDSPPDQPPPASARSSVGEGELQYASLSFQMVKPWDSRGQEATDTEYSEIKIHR
Sequence of Chromo domain-containing protein 1 (Saccharomyces cerevisiae (strain ATCC 204508 / S288c) (Baker's yeast)) (P32657 whole entry, the tested form may be a part): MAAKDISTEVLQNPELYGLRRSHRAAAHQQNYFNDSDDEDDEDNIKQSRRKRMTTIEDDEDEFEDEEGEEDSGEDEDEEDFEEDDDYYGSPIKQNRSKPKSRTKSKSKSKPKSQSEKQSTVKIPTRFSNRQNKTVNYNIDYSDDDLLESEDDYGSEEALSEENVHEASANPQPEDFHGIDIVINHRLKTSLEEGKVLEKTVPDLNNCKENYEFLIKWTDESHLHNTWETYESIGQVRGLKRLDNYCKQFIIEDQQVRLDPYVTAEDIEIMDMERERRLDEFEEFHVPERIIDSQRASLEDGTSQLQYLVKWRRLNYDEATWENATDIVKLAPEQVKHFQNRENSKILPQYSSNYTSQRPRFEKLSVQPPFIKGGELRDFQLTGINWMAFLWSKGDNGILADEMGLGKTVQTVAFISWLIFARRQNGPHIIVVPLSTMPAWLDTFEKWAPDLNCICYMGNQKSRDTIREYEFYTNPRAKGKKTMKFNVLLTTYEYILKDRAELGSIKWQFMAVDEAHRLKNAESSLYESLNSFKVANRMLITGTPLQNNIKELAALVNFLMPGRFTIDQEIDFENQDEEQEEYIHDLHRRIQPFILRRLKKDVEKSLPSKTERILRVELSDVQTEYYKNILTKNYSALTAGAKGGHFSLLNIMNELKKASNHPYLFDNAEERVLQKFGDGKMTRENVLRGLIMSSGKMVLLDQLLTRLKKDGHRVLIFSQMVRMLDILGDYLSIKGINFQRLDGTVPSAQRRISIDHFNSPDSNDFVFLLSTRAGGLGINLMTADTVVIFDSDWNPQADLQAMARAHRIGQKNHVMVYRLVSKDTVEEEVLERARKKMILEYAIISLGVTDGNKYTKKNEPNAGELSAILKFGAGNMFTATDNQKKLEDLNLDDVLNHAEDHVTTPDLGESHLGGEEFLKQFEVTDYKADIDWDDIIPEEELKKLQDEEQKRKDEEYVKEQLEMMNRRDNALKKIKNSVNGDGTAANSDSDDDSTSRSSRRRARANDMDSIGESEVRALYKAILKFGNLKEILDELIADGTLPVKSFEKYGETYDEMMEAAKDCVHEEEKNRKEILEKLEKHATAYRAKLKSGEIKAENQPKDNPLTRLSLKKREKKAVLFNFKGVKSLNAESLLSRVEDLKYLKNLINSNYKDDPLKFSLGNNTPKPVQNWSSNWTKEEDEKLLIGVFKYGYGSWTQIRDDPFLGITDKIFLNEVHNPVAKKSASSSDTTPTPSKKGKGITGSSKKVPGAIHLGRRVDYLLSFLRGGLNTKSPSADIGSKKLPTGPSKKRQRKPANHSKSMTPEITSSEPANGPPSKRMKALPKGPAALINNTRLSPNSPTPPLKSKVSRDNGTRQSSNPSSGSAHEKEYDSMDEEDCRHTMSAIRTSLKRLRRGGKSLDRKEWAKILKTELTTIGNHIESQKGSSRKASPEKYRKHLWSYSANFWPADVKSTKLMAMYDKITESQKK
Sequence of Protein translocase subunit SecA (Escherichia coli (strain K12)) (P10408 whole entry): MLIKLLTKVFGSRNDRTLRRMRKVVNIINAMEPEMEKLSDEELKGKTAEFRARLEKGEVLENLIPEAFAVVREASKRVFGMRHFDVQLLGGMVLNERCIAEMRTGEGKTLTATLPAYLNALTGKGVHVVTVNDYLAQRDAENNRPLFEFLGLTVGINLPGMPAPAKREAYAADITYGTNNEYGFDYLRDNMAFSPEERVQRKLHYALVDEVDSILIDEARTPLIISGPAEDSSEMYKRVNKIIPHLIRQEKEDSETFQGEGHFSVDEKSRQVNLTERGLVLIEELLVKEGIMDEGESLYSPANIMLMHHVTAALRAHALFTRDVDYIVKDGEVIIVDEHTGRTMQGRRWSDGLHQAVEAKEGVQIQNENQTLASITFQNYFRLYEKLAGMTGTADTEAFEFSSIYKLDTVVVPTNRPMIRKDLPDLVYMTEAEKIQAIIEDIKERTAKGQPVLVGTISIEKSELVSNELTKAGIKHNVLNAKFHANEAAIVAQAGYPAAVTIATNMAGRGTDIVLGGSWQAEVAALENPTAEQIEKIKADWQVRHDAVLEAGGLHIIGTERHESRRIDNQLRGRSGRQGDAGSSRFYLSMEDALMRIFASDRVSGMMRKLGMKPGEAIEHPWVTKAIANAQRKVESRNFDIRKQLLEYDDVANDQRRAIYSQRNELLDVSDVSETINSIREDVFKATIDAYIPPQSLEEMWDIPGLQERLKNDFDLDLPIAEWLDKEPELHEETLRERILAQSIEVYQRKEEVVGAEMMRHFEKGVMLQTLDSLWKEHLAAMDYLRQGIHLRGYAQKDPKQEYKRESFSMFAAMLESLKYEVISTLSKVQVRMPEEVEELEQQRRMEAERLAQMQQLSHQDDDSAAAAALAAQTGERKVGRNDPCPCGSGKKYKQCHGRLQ

As to `CCc1noc(C(C)N2CCN(Cc3nc(C)c(C)o3)CC2)n1` (stereo not drawn), the Percent Effect in [1] is -2.85%; in test [2], 0%; in test [3], 6.83%; in test [4], 1.87%; in the test with Trypanosoma cruzi, -6.39%; in [5], -0.766%. Further, the Percent Effect in test [6] was 0.668%; in the test filed under Homo sapiens it was 20.8%; in test [7] it was -5.39%; in test [8], -7.32%; in [9] it was 2.3%.

Consider `Cc1ccc2c(c1)C1(CCNCC1)CN2C(=O)CN(C)C`, for which the Percent Effect in test [1] was -3.67%; in test [2], 10.8%; in [3] it was 5.31%; in test [4] it was -2.86%; in the test with Trypanosoma cruzi it was -7.14%; in [5], 1.59%. The Percent Effect was 15.7% in test [6]; 14.1% in the test filed under Homo sapiens; 5.41% in test [7]; 12.8% in [8]; -2.47% in test [9].

Consider `CC(=O)NCc1ccc(C(=O)N2CCCC2c2cnn(C)c2)o1` (stereo not drawn), for which the Percent Effect in [1] was -4.23%; in [2], -2.63%; in test [3], -0.621%; in test [4] it was 3.5%; in the test with Trypanosoma cruzi, -0.467%; in [5], 3.24%. Also, the Percent Effect in test [6] was 6.51%; in the test filed under Homo sapiens, -0.0723%; in [7], -0.493%; in [8], -1.24%; in test [9] it was 2.06%.

Take `Cc1cnn(CC2CCCN2C(=O)CCCc2nc(C)no2)c1` (stereo not drawn): the Percent Effect was -1.89% in test [1]; 13.2% in [2]; 1.65% in test [3]; -10.6% in test [4]; -3.21% in the test with Trypanosoma cruzi; -3.55% in [5]. Moreover, the Percent Effect in test [6] was 4.89%; in the test filed under Homo sapiens, 27.9%; in test [7], 1.06%; in test [8] it was 10.4%; in test [9], -6.12%.

As for `O=S(=O)(C1CC1)N1CCO[C@H]2[C@H](OCCN3CCCC3)CC[C@@H]21`, the Percent Effect in test [1] is 0.18%; in test [2] it was 18.7%; in [3] it was -5.59%; in [4], -6.26%; in the test with Trypanosoma cruzi it was 5.6%; in test [5], -62.2%. Besides, the Percent Effect in test [6] is 9.74%; in the test filed under Homo sapiens, 17.6%; in [7], 5.21%; in test [8], 20%; in [9], -11.8%.

For `Cc1occc1C(=O)N1CCC[C@]2(C[C@@H](OCc3ccncc3)CO2)C1`, the Percent Effect is 0.103% in test [1]; 10.7% in [2]; 1.3% in test [3]; 1.1% in test [4]; -1.16% in the test on Trypanosoma cruzi; -23.5% in test [5]. For the same compound, the Percent Effect in test [6] was 16.4%; in the test listed under Homo sapiens, -0.395%; in [7] it was 7.29%; in test [8], 22.5%; in test [9], -5.63%.

For the compound `CNC(=O)C1Cn2ccnc2C2(CCN(CCF)CC2)O1` (stereo not drawn), the Percent Effect in test [1] was -1.42%; in [2], 5.2%; in test [3], 2.6%; in [4], -5.27%; with Trypanosoma cruzi, -8.97%; in test [5] it was 0.645%. Also, the Percent Effect in test [6] was 13.1%; in the test listed under Homo sapiens, 15.2%; in test [7] it was 3.17%; in test [8], 3.85%; in test [9], -5.68%.

As to `COCc1ccccc1C(=O)N1CCCC(n2nc(C)cc2C)C1` (stereo not drawn), the Percent Effect in [1] was -3.82%; in test [2], 5.06%; in test [3], -3.09%; in [4], 3.7%; with Trypanosoma cruzi, 4.06%; in [5], -6.08%. Also, the Percent Effect in test [6] is 4.67%; in the test listed under Homo sapiens it was -9.14%; in test [7] it was 4.43%; in test [8], 3.8%; in test [9] it was -4.28%.
